mHTT CaM bind = mHTT-calmodulin interaction abrogation. AlphaScreen His-mHTT/GST-CaM binding, luminescence. inhibition, % at 15 µM. 3.6% of 190,000 active
Pf apPOL inh = Pf-apPOL DNA polymerase inhibition; Recombinant Pf-apPOL, molecular beacon fluorescence, 1.5 h; inhibition, % at 10 µM; 0.25% of 210,000 active; AID 1794808
Hits are given with their value; – = inactive; · = no result given. Most compounds without a hit are left out; they make up all but 3.5% or so of the library. Rule as the data show it: active = inhibition above about 50%; inactive = the rest.

SMILES | mHTT CaM bind | Pf apPOL inh
CC(C)(C)c1csc(-c2sccc2CSc2ccc(Cl)cc2)n1 | · | –
Cc1ccc(S(=O)(=O)Nc2cccc(C(=O)Nc3nnc(-c4cccs4)o3)c2)cc1 | 82 | –
CCCc1[nH]n(-c2ccc(F)cc2)c(=O)c1C=NCCc1ccc(Cl)cc1 | – | –
Cc1cc(OCC(=O)N2N=C(c3ccccc3)CC2(O)C(F)(F)F)ccc1Cl (stereo unspecified) | 100 | –
Cc1[nH]c2ccccc2c1C=Nc1c(-c2ccco2)nc2ccccn12 | 91 | –
CSc1cccc(NC(=O)Cn2ccc3c(=O)[nH]ccc32)c1 | – | –
CCOc1ccc(N2CC(c3nnc(NC(=O)Cc4cccc(OC)c4)o3)CC2=O)cc1 (stereo unspecified) | – | –
O=C1C=C(SCC(=O)Nc2ccc(Cl)cc2Cl)SC(c2ccccc2Cl)C1 (stereo unspecified) | · | –
COc1cccc(C(=O)C=C2NC(=O)CS2)c1 | · | –
O=C(c1ccc2c(c1)OCO2)n1cccn1 | – | 66
COc1ccccc1CNC(=O)CN(C)S(=O)(=O)c1ccc2[nH]c3c(c2c1)CCCC3 | 58 | –
CN(CCNC(=O)CC1CCN(C(=O)C2CCCCC2)CC1)Cc1ccccc1 | – | –
O=S1(=O)CC2N=C(N3CCN(C4=NC5CS(=O)(=O)CC5S4)CC3)SC2C1 (stereo unspecified) | – | –
O=C1CSC(c2ccccc2)N1c1ccc(Oc2ccccc2)cc1 (stereo unspecified) | 78.0 | –
CCCc1cc2c(=O)c(-c3ccc4c(c3)OCO4)c(CC)oc2cc1OC(C)C | – | –
Cc1ccc(S(=O)(=O)C2(C(=O)Nc3cc(Cl)ccc3C)CC2)cc1 | – | –
Cn1ccnc1SCc1cc(=O)c(OC(=O)CC2CCCCC2)co1 | – | –
Cc1ccc(-c2noc(CCn3nc(-c4ccccc4)ccc3=O)n2)cc1 | – | –
N#CC1=C(N)Oc2c(C=Nc3ccccc3)ccc(O)c2C1c1cccc([N+](=O)[O-])c1 (stereo unspecified) | 100 | –
CC(C)(C)c1ccc(OCC(O)CN2CCCC2)c(C(C)(C)C)c1 (stereo unspecified) | – | –
Cc1ccc2oc(=O)c(C=C(O)c3ccc(Br)cc3)nc2c1 | – | –
CCC(=O)N1CCN(S(=O)(=O)c2ccc(C)cc2)C1c1ccc(N(C)C)cc1 (stereo unspecified) | – | –
COc1ccc(OC)c(N(CC(=O)Nc2ccc(C(N)=O)cc2)S(=O)(=O)c2ccccc2)c1 | – | –
O=C(Nc1c2c(nn1-c1cccc(Cl)c1)CSC2)c1ccco1 | 67.0 | –
CN1CCN(c2nc(-c3ccccc3)ncc2C(=O)N2CCCCC2)CC1 | – | –
SMILES | mHTT CaM bind | Pf apPOL inh
CCNC(=O)c1ccc2c3c(onc13)-c1ccccc1C2=O | 51 | –
CCOc1ccc(C2CC(c3ccc(OC(F)F)cc3)n3ncnc3N2)cc1Cl (stereo unspecified) | – | –
COc1ccccc1C=C1Oc2c(ccc3c2CN(CCN2CCOCC2)CO3)C1=O | 57.0 | –
COc1ccc(NC(=O)C2CCN(c3cc(=O)n(C)c(=O)n3C)CC2)c(OC)c1 | – | –
O=C(CN(c1cccc(C(F)(F)F)c1)S(=O)(=O)c1ccccc1)Nc1ccc(Cl)cc1 | 88 | –
CCc1ccc(NC(=O)CSc2nnc(-c3ccco3)o2)cc1 | – | –
COc1ccc(C)cc1NC(=O)C(NS(=O)(=O)c1cccs1)C(C)C (stereo unspecified) | – | –
CC(C)(C)NC(=O)c1nn2c(c1Cl)NC(c1ccccc1)CC2C(F)(F)F (stereo unspecified) | – | –
CCCCOc1ccccc1/C=C1\C(=O)Nc2ccc(Br)cc21 | 62 | –
CCn1cc(Cl)c(C(=O)N2CCCC(OCc3nc(C)no3)C2)n1 (stereo unspecified) | – | –
CC(C)NC(=O)c1cc(S(=O)(=O)N2CCOCC2)ccc1Cl | – | –
O=C(O)c1ccc(NCCO)c([N+](=O)[O-])c1 | – | –
Cc1sc2cc(C(=O)N3CCOCC3)[nH]c2c1CN1CCCC1 | – | –
COc1cc(OC)c2ccc(=O)oc2c1C(CCN1CCOCC1)c1ccc2c(c1)OCO2 (stereo unspecified) | – | –
COc1ccccc1-n1nc(C(=O)NC2CCCCCC2)c2ccccc2c1=O | – | –
COc1cc(C=C2SC(=S)N(C(C(=O)O)C(C)C)C2=O)cc(OC)c1O (stereo unspecified) | 61 | –
O=C(Nc1ccc2cn[nH]c2c1)C1(c2cccs2)CCCC1 | – | –
Cc1nn(Cc2ccccc2Cl)c(C)c1NC(=O)c1noc2c1CCCCC2 | – | –
O=C1C=CC(=O)C(C2=C3C(=O)N(CCc4ccccc4)CC(=O)N3CCC2)=C1 | 80 | –
CC(C)C[C@@H](CO)N(Cc1ccccc1)S(=O)(=O)N(Cc1ccccc1)[C@@H](CO)CC(C)C | 100 | –

Compound activity deposited in PubChem BioAssay by University of Kansas High Throughput Screening Laboratory.
